Laboratory results reported in PubChem BioAssay (EPA / NIEHS).
Records with an inconclusive call do not appear. Activity calls are given as the source filed them. How the source made its calls, unless noted: active means hit-call score of the fitted dose curve at least 0.9, where 1 is the maximum; inactive means score below 0.9.

Key:
[1] = biological target: Paired box protein Pax-6 (Homo sapiens) (UniProt P26367); assay: ATG_Pax6_CIS: Attagene CIS-FACTORIAL HepG2 Assay for human Paired Box 6 (PAX6) (AID 2282956); conditions: HepG2 CIS-FACTORIAL PAX6 reporter transcription, RNA readout; actives raise or lower the signal
Sequence of Paired box protein Pax-6 (Homo sapiens) (P26367 whole entry, looked up): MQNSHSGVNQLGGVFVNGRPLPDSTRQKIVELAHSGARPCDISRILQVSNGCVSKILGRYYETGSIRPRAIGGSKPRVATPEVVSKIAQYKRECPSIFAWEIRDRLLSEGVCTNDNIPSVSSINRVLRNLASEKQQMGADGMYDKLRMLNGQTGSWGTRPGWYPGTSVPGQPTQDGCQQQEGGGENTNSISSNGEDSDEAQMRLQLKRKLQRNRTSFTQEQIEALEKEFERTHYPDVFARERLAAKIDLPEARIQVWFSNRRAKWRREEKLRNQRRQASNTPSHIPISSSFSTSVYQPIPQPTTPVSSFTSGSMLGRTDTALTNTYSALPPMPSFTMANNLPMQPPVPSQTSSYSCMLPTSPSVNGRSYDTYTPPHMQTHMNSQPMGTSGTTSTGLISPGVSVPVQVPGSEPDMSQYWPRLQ
Outline: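 Read-out is reporter transcript level, measured by RT-PCR with fluorescent primer extension and capillary electrophoresis after 24 h dosing of transfected HepG2 cells. Activity in either direction fitted relative to DMSO control.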

[2] = ATG_PXRE_CIS: Attagene CIS-FACTORIAL HepG2 Assay for human Pregnane X Receptor Element (PXRE) (AID 2282957); conditions: HepG2 Attagene CIS-FACTORIAL PXRE reporter, mRNA; actives raise or lower the signal
Outline: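 Using HepG2 transfected with multiple reporter transcription units, endogenous factor-driven transcription was scored as reporter mRNA after 24 h exposure.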

[3] = ATG_RORE_CIS: Attagene CIS-FACTORIAL HepG2 Assay for human RAR-related Orphan Receptor Element (RORE) (AID 2282959); conditions: HepG2 Attagene cis-factorial RORE reporter, mRNA; actives raise or lower the signal
Outline: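 Transiently transfected HepG2 reporter cells were treated 24 h. Reporter transcripts were detected by RT-PCR and capillary electrophoresis, with bidirectional fitting against DMSO.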

[4] = ATG_Sox_CIS: Attagene CIS-FACTORIAL HepG2 Assay for human SRY-box transcription factor (SOX) (AID 2282960); conditions: HepG2 Attagene cis-factorial SOX reporter, mRNA; actives raise or lower the signal
Outline: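 Gain- or loss-of-signal endpoint, fitted bidirectionally with DMSO as negative control. Based on reporter mRNA from transfected HepG2 cells harvested 24 h post-treatment and quantified via RT-PCR and capillary electrophoresis.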

[5] = biological target: Transcription factor Sp1 (Homo sapiens) (UniProt P08047); assay: ATG_Sp1_CIS: Attagene CIS-FACTORIAL HepG2 Assay for human Specificity Protein 1 (Sp1) (AID 2282961); conditions: HepG2 Sp1 cis-reporter transcription, actives raise or lower the signal
Sequence of Transcription factor Sp1 (Homo sapiens) (P08047 whole entry, looked up, the tested form may be a part): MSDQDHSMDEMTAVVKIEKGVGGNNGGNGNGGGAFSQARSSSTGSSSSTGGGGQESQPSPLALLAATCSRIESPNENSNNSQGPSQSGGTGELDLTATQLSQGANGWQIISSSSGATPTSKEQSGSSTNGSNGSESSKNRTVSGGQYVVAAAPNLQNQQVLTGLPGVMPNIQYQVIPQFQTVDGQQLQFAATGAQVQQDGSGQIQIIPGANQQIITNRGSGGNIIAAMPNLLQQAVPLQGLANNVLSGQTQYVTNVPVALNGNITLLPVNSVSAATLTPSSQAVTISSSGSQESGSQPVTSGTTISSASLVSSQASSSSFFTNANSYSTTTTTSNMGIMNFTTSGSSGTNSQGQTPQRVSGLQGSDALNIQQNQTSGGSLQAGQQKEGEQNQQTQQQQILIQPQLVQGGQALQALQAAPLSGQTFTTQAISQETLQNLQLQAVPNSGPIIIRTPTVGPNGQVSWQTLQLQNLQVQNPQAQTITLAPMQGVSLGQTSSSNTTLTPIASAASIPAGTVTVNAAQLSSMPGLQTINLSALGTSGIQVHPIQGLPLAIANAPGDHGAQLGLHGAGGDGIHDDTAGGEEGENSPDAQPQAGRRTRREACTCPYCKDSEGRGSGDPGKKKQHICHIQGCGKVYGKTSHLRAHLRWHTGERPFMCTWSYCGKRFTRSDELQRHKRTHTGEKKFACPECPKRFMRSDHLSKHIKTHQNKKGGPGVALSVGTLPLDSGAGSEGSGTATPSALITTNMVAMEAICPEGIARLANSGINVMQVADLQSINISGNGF
Outline: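 Endpoint reflects endogenous Sp1 transcriptional activity, not an exogenous fusion protein: HepG2 cells with transfected cis-regulated reporters, 24 h dosing, RT-PCR/capillary electrophoresis mRNA read-out, DMSO-normalised bidirectional fit.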

[6] = ATG_SREBP_CIS: Attagene CIS-FACTORIAL HepG2 Assay for human Sterol Regulatory Element Binding (SREBP) (AID 2282962); conditions: HepG2 Attagene cis-factorial SREBP reporter, mRNA; actives raise or lower the signal
Outline: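 Endogenous SREBP activity read as cis-element-driven reporter transcript in transiently transfected HepG2, 24 h post-dosing; quantified via RT-PCR plus capillary electrophoresis of fluorescent fragments. Gain or loss of signal fitted relative to DMSO baseline.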

[7] = biological target: Signal transducer and activator of transcription 3 (Homo sapiens) (UniProt P40763); assay: ATG_STAT3_CIS: Attagene CIS-FACTORIAL HepG2 Assay for human Signal Transducer and Activator of Transcription 3 (STAT3) (AID 2282963); conditions: HepG2, Attagene cis-factorial STAT3 reporter transcription; actives raise or lower the signal
Sequence of Signal transducer and activator of transcription 3 (Homo sapiens) (P40763 whole entry, looked up): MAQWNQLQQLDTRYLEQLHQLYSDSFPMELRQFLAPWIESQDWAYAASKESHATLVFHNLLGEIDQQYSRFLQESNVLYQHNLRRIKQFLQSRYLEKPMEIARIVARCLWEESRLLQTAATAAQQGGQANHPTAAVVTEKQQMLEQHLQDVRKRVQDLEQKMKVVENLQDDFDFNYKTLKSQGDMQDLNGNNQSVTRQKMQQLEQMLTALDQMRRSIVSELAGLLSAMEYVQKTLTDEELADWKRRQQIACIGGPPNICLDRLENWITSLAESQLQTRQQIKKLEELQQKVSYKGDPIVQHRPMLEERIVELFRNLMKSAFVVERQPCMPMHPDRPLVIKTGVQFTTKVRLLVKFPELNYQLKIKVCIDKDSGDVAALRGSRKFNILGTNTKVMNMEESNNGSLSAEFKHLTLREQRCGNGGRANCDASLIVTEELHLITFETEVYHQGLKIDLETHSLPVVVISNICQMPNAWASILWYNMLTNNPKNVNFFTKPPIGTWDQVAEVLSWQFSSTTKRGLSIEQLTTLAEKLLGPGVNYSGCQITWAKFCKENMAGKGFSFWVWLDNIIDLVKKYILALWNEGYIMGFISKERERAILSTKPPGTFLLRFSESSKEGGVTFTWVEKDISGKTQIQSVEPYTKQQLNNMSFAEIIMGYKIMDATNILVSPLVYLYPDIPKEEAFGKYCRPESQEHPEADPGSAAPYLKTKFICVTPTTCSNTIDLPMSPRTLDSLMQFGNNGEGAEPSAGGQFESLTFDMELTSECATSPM
Outline: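 Readout is reporter transcript quantified by RT-PCR and capillary electrophoresis, with 6-FAM primer extension and HpaI digestion. Total RNA is taken 24 h after dosing transiently transfected HepG2 carrying cis-regulated reporter units. Bidirectional fit against DMSO.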

[8] = ATG_TA_CIS: Attagene CIS-FACTORIAL HepG2 Assay for human TA Basal Promoter (AID 2282964); conditions: HepG2 Attagene CIS-factorial TA basal promoter reporter; actives raise or lower the signal
Outline: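 Cis-factorial format in HepG2: reporters report endogenous factors, not chimeric Gal4 fusions. After 24 h treatment, reporter transcripts were measured by RT-PCR-capillary electrophoresis fluorescence, analysed bidirectionally versus DMSO.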

[9] = ATG_TCF_b_cat_CIS: Attagene CIS-FACTORIAL HepG2 Assay for human T-Cell-Factor with beta-catenin (TCF/b-cat) (AID 2282965); conditions: HepG2 TCF/beta-catenin cis-reporter transcription, actives raise or lower the signal
Outline: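 Endogenous transcription factor activity is captured through cis-promoter reporter constructs transiently introduced into human HepG2 liver cells. Induced reporter mRNA is measured after 24 h and fitted bidirectionally relative to DMSO.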

[10] = ATG_TAL_CIS: Attagene CIS-FACTORIAL HepG2 Assay for human TAL Basal Promoter (AID 2282966); conditions: HepG2 Attagene cis-factorial TAL promoter reporter; actives raise or lower the signal;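 further: background control endpoint measuring basal TAL promoter reporter mRNA not a specific factor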
Outline: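 After 24 hours of chemical exposure, transfected HepG2 cells yielded RNA that was converted to 6-FAM-labelled, HpaI-digested reporter fragments for capillary electrophoresis. Values derive from bidirectional fitting against DMSO controls.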

[11] = ATG_TGFb_CIS: Attagene CIS-FACTORIAL HepG2 Assay for human Transforming Growth Factor (TGF) (AID 2282967); conditions: HepG2 Attagene CIS TGFb reporter, mRNA transcription; actives raise or lower the signal
Outline: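 Multiplexed cis-reporter HepG2 system, 24 h treatment; mRNA induction read by fluorescence after RT-PCR and CE; DMSO negative control, bidirectional curve fitting.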

[12] = biological target: X-box-binding protein 1 (Homo sapiens) (UniProt P17861); assay: ATG_Xbp1_CIS: Attagene CIS-FACTORIAL HepG2 Assay for human X-box Binding Protein 1 (XBP1) (AID 2282972); conditions: HepG2 XBP1 cis-element reporter, Attagene multiplex; actives raise or lower the signal
Sequence of X-box-binding protein 1 (Homo sapiens) (P17861 whole entry, looked up): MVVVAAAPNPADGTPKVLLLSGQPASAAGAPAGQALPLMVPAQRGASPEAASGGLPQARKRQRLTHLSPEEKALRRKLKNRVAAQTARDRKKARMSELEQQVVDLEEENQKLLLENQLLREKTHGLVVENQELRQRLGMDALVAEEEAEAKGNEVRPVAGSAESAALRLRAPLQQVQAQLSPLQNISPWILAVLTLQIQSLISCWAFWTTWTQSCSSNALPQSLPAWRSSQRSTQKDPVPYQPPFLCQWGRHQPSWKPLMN
Outline: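 Reporter transcripts were quantified by RT-PCR with fluorescent primer extension and capillary electrophoresis after 24 h chemical exposure. Cells: transiently transfected HepG2 carrying cis-regulated reporter constructs; data fitted bidirectionally relative to DMSO.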

[13] = ATG_M_19_TRANS: Attagene TRANS-FACTORIAL HepG2 Assay for M19 Transcription Factor (Internal Marker) (AID 2282974; active means hit-call score of the fitted dose curve at least 0.9, where 1 is the maximum); conditions: HepG2 Attagene TRANS-FACTORIAL M19 internal marker reporter
Outline: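 Using RT-PCR and capillary electrophoresis, reporter mRNA from transiently transfected human HepG2 cells was quantified following 24 h exposure; activity was fitted in the positive direction against DMSO.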

[14] = ATG_VDRE_CIS: Attagene CIS-FACTORIAL HepG2 Assay for human Vitamin D Receptor Element (VDRE) (AID 2282968); conditions: HepG2 VDRE cis-reporter transcription, actives raise or lower the signal
Outline: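 Readout is VDRE-driven reporter mRNA reflecting endogenous factor activity in human HepG2 cells, sampled 24 h post-dose. Quantification used labelled RT-PCR products separated by capillary electrophoresis; bidirectional analysis relative to DMSO.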

[15] = biological target: Estrogen receptor (Homo sapiens) (UniProt P03372); assay: ATG_ERa_TRANS: Attagene TRANS-FACTORIAL HepG2 Assay for human Estrogen Receptor alpha (ERa) (AID 2282970; active means hit-call score of the fitted dose curve at least 0.9, where 1 is the maximum); conditions: HepG2 Attagene TRANS ERa GAL4 reporter, mRNA
Sequence of Estrogen receptor (Homo sapiens) (P03372 whole entry, looked up, the tested form may be a part): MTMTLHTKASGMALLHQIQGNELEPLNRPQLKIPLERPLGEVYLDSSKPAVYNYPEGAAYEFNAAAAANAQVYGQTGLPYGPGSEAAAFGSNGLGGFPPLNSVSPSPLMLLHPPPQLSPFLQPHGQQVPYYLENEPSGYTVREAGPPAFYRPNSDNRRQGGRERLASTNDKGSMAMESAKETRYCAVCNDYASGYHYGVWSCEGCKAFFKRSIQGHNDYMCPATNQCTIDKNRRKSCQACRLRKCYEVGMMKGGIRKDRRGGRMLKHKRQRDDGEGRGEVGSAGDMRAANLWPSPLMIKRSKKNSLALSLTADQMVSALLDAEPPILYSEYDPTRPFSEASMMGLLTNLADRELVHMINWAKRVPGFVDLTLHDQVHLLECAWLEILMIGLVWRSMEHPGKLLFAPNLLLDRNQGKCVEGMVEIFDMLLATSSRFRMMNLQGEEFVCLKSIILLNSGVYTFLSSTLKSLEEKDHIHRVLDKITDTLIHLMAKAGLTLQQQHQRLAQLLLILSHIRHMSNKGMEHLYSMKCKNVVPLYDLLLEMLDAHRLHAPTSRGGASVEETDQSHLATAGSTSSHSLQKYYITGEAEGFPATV
Outline: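 Liver-derived HepG2 cells expressing chimeric nuclear receptor-Gal4 proteins from transient transfection were exposed for 24 hours. Gain of reporter mRNA signal versus DMSO, read by capillary electrophoresis of FAM-labelled PCR products, was recorded.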

[16] = ATG_GAL4_TRANS: Attagene TRANS-FACTORIAL HepG2 Assay for GAL4 (Internal Marker) (AID 2282976; active means hit-call score of the fitted dose curve at least 0.9, where 1 is the maximum); conditions: HepG2 Attagene TRANS GAL4 internal marker reporter
Outline: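 First, HepG2 cells were transfected with reporter units under GAL4-UAS control. Next, they were treated with chemical for 24 h. Finally, RNA was reverse-transcribed, PCR-amplified, FAM-labelled and resolved by capillary electrophoresis, with induction scored against DMSO.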

[17] = biological target: Steroid hormone receptor ERR1 (Homo sapiens) (UniProt P11474); assay: ATG_ERRa_TRANS: Attagene TRANS-FACTORIAL HepG2 Assay for human Estrogen-Related Receptor alpha (ERRa) (AID 2282971; active means hit-call score of the fitted dose curve at least 0.9, where 1 is the maximum); conditions: HepG2 Attagene TRANS reporter, ERRa transactivation
Sequence of Steroid hormone receptor ERR1 (Homo sapiens) (P11474 whole entry, looked up, the tested form may be a part): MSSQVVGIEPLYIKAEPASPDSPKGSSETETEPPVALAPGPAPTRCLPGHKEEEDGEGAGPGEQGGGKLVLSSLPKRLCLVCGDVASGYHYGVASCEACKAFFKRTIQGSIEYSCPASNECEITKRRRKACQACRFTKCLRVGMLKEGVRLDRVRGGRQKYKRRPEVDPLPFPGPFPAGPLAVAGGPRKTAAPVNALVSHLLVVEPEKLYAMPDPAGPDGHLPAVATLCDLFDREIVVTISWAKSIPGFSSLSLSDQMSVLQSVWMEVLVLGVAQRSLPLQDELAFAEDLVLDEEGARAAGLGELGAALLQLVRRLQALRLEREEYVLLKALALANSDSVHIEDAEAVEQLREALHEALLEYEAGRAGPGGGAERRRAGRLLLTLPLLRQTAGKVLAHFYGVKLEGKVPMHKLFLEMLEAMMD
Outline: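 Reporter transcript induction was quantified by RT-PCR and capillary electrophoresis of FAM-labelled, HpaI-cut products after 24 h treatment of HepG2 cells carrying transiently transfected GAL4-UAS reporter units and an exogenous ERRa-Gal4 fusion; activity scored as increase over DMSO.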

[18] = biological target: Estrogen-related receptor gamma (Homo sapiens) (UniProt P62508); assay: ATG_ERRg_TRANS: Attagene TRANS-FACTORIAL HepG2 Assay for human Estrogen-Related Receptor gamma (ERRg) (AID 2282977; active means hit-call score of the fitted dose curve at least 0.9, where 1 is the maximum;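 further: hits increase reporter signal over DMSO so potencies reflect activators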); conditions: HepG2 Attagene TRANS reporter, ERRg transactivation
Sequence of Estrogen-related receptor gamma (Homo sapiens) (P62508 whole entry, looked up, the tested form may be a part): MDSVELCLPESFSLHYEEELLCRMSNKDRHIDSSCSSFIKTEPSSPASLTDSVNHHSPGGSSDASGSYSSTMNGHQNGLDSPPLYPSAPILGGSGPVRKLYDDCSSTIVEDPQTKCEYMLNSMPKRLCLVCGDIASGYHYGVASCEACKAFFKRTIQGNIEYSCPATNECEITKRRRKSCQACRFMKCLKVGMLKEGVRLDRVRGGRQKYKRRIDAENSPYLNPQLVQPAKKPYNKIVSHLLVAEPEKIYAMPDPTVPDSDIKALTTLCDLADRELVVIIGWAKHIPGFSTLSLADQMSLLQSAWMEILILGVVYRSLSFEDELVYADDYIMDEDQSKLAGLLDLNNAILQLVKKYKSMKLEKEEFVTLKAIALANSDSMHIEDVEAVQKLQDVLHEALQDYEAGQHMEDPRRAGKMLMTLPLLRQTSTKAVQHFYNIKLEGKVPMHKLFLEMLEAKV
Outline: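 Induction of reporter transcripts through a chimeric NR-Gal4 protein is quantified in transfected human HepG2 liver cells after 24 h chemical exposure, using RT-PCR with capillary electrophoresis detection and DMSO as baseline.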

[19] = biological target: Nuclear receptor subfamily 1 group I member 3 (Homo sapiens) (UniProt Q14994); assay: ATG_CAR_TRANS: Attagene TRANS-FACTORIAL HepG2 Assay for human Constitutive Androstane Receptor (CAR) (AID 2282969; active means hit-call score of the fitted dose curve at least 0.9, where 1 is the maximum;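 further: activators raise reporter mRNA above DMSO so AC50 marks induction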); conditions: HepG2 Attagene TRANS-FACTORIAL CAR reporter
Sequence of Nuclear receptor subfamily 1 group I member 3 (Homo sapiens) (Q14994 whole entry, looked up, the tested form may be a part): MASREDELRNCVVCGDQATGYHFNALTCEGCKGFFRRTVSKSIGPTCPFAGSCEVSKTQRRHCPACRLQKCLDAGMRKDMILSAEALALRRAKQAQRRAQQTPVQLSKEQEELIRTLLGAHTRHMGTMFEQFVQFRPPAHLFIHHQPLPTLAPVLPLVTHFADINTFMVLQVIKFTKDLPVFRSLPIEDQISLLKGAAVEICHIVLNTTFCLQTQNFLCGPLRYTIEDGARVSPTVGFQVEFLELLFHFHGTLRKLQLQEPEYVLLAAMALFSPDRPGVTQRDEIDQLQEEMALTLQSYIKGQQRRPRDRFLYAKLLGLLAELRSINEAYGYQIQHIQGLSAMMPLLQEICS
Outline: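 Signal is reporter mRNA induction relative to DMSO, measured 24 h after dosing by RT-PCR with fluorescent primer extension and capillary electrophoresis. Human HepG2 liver cells carried transiently transfected chimeric NR-Gal4/GAL4-UAS reporter constructs.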

Measured: AC50

O=C(O)c1cccnc1C(=O)O
not listed: [14] | [15] | [16] | [17] | [18] | [19]
inactive: all other assays above

CC(C)NCC(O)COc1ccc(CC(N)=O)cc1 (stereo not given)
not listed: [6] | [17] | [18] | [19]
inactive: all other assays above

CN1C(=O)c2ccccc2C1=O
not listed: [13] | [15] | [19]
inactive: all other assays above

C=C(C)[C@H]1CC=C(C)C(=O)C1
active: [2] 27.9 µM
not listed: [13] | [15] | [16] | [17] | [18] | [19]
inactive: all other assays above

C=CC(=O)OCCCC
not listed: [6] | [15] | [16] | [17] | [18]
inactive: all other assays above

c1ccc2[nH]cnc2c1
not listed: [8] | [9] | [15] | [17] | [18] | [19]
inactive: all other assays above

C=C(C)C(=O)OCCOC1CC2CC1C1C=CCC21 (stereo not given)
not listed: [9] | [13] | [15] | [18] | [19]
inactive: all other assays above

C=CCN(CC=C)CC=C
not listed: [8] | [13] | [15] | [17] | [18]
inactive: all other assays above

CCC1CCCCC1
not listed: [8] | [9] | [15] | [16] | [18] | [19]
inactive: all other assays above

Cc1occc(=O)c1OC(=O)C(C)C
not listed: [9] | [15] | [16] | [18] | [19]
inactive: all other assays above

CCN(CCN)c1cccc(C)c1
active: [2] 36.2 µM | [14] 72.4 µM
not listed: [6] | [13] | [16] | [17]
inactive: all other assays above

CC1=NN(c2ccc(S(=O)(=O)O)cc2)C(=O)C1
not listed: [8] | [15] | [17] | [18] | [19]
inactive: all other assays above

CC1(C)O[C@@H]2[C@@H](CO[C@@]3(COS(N)(=O)=O)OC(C)(C)O[C@@H]23)O1
active: [2] 57.9 µM
not listed: [13] | [15] | [16] | [17] | [18] | [19]
inactive: all other assays above

OC[C@H]1O[C@@H](Oc2ccc(O)cc2)[C@H](O)[C@@H](O)[C@@H]1O
not listed: [13] | [15] | [16] | [17] | [18] | [19]
inactive: all other assays above

COCCOCCOCCO
active: [2] 33.4 µM
not listed: [8] | [15] | [18] | [19]
inactive: all other assays above

O=P(O)(O)O
not listed: [15] | [17] | [18] | [19]
inactive: all other assays above

OCCCCC(O)CO (stereo not given)
not listed: [15] | [18] | [19]
inactive: all other assays above

Cc1cc(CCC(=O)OCCOCCOCCOC(=O)CCc2cc(C)c(O)c(C(C)(C)C)c2)cc(C(C)(C)C)c1O
active: [2] 24.3 µM
not listed: [14] | [15] | [17] | [18]
inactive: all other assays above
